# Screens deposited in PubChem BioAssay by National Center for Advancing Translational Sciences (NCATS).
# Shown is part of a subset that was picked to be rich in hits.
# IMPase inh – IMPase inhibition in cells. 120,000 tested, under 10 active. inhibition (IP1 accumulation), % at 46.1 µM. AID 901. CHO-M1 cells, IP1 accumulation, HTRF TR-FRET ratio; active = well fitted curve in the direction sought with a large enough effect in the signal ratio, not every such curve was filed as active; inconclusive = small, poorly fitted or top-dose-only effect, or a change in a side signal; inactive = no such curve, though single readings can be large or run the other way; the % refers to the signal ratio;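 also: cells stimulated with carbachol in lithium chloride buffer; plate controls were DMSO basal wells for no effect and reference inhibitor wells for full effect; higher means more IMPase inhibition seen as more IP1 and lower FRET ratio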
# Target sequence (P97697 whole entry, looked up): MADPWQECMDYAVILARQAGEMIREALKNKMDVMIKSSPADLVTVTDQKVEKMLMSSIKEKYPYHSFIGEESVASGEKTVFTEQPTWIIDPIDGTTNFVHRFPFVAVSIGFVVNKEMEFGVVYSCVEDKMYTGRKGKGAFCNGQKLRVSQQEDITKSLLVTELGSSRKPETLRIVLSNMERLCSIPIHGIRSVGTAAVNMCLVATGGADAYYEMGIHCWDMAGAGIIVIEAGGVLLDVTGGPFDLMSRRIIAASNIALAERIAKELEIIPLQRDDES
#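 CHO-M1, 2000 cells/well, cultured 16–30 h; cpd up to 46 uM; carbachol (50 uM solution, stimulation buffer w/ 50 mM LiCl, pH 7.4), 30 min 37C; IP-One TR-FRET, 10 min RT; Ex 320/Em 665, 620; Hill-fit AC50.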
# NPSR antag – blocks cAMP signaling of the human neuropeptide S receptor. Q6W5P4. CHO-NPSR cells, cAMP TR-FRET, antagonist mode. Potency, µM (top dose mostly 38.3 µM), for the others: at the top dose activity change, negative = inhibition, actives largely listed as inhibitors. hit rate 1% among 220,000; also: potency is read from the fitted curve at half-maximal effect; nearly all actives have a fitted effect of over 50% in size
# Target sequence (Q6W5P4 whole entry, looked up): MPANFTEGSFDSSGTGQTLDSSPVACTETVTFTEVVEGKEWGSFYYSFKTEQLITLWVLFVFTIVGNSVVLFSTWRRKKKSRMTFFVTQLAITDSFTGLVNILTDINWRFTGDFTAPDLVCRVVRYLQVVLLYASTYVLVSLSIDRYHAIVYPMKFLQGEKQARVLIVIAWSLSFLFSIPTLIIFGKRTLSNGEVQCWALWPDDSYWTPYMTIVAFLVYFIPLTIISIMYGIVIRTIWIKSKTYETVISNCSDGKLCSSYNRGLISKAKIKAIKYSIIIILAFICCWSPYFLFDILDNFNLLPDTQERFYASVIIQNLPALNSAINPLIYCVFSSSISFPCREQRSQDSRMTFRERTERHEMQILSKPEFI
# IMPase Li inh – IMPase inhibition in cells with lithium potentiation; CHO-M1 cells, IP1 TR-FRET (IP-One), carbachol + lithium; Potency, µM (top dose mostly 59.4 µM), inactives show at the highest dose activity, negative = IMPase inhibition, most hits filed as inhibitors; hit rate 0.35% among 210,000; AID 1457;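 also: IP1 builds up when IMPase is blocked and the TR-FRET signal falls; potency is read from the fitted curve at half-maximal effect; plate controls were basal vehicle for no effect and high inhibitor control for full effect; nearly all actives have a fitted effect of over 50% in size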
#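 Test compounds were applied to CHO-M1 cells previously cultured for 16–30 h at 2000 per well. A small lithium amount accompanied them; after 30 min at 37C, IP1 was quantified by TR-FRET.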
# * marks the source's active call; other numbers are inactive results; ? = inconclusive; · = no result shown; ! = repeats disagree; [ ] = another dose, or the depositor's remark. Unless noted, calls follow the shape of the dose curve; as a rule, active = well fitted curve in the direction sought with a large enough effect; inconclusive = small, poorly fitted or top-dose-only effect, or another doubt; inactive = no such curve, though single readings can be large; an effect the other way counts as inactive or inconclusive. Unless noted, % is scaled to controls: 0 for no effect and ±100 for the full control effect.
SMILES,IMPase inh,NPSR antag,IMPase Li inh
CCN(CC)c1ccc2c(c1)oc(=O)c1c(Cl)cc(=O)oc12,-8,4µM*,35%[38.3 µM]
COc1ccccc1CN1CC2(CCN(C(=O)c3cccc(F)c3)CC2)C1,·,·,25%
CSC(=[SH+])N=N/C(=C1/C=CC=CN1)c1ccccn1.[Cu][Br],·,·,6%
COc1ccccc1-c1c(C)nn2c(N3CCN(c4ccccc4OC)CC3)cc(C)nc12,6,?,-1%[38.3 µM]
COc1ccc(Cl)cc1N(CC(=O)NC1CC1)S(=O)(=O)c1ccc(C)c([N+](=O)[O-])c1,·,5%,7%
O=C(Nc1ncc([N+](=O)[O-])s1)c1cccc([N+](=O)[O-])c1,·,5µM*,·
CC1CCCCN1S(=O)(=O)c1ccc(C(=O)Nc2sccc2C(N)=O)cc1 (centres undefined),8,1.6µM*,32%[38.3 µM]
COc1cnn(-c2ccccc2)c(=O)c1SCc1ccc(Cl)cc1Cl,11,?,14%[38.3 µM]
C=CCC(C)(O)C(=O)OCC (centres undefined),·,·,9%
Oc1c(C(c2ccccc2Cl)N2CCCC2)ccc2cccnc12 (centres undefined),·,10µM*,20%
N#CC(=NCCO)C1=C(O)c2ccccc2C1=O,·,·,11%
CCn1c(SCC(=O)NCc2ccco2)nc2ccccc2c1=O,·,-4%,4%
CC(C)(C)c1ccc(NS(=O)(=O)c2ccc(N)cc2)cc1,·,25%,-7%
FC(F)(F)c1cccc(NC(=S)N(CCCN2CCCC2)Cc2cccn2Cc2ccc(Cl)cc2)c1,·,10µM*,13%
S=c1[nH]nc(-c2cccnc2)o1,-26,-13%[46.1 µM],-30%[38.3 µM]
COc1ccc2cc1Oc1ccc(cc1)C[C@@H]1c3c(cc(OC)c4c3Oc3cc5c(cc3O4)CCN[C@H]5C2)CCN1C,·,·,30%
CCOc1ccc(NC(=S)N2CCCN(Cc3cc(C)ccc3C)C2)cc1,·,-21%,19%
CC(=O)Nc1cc2cc(NS(=O)(=O)c3ccc(C)cc3)ccc2oc1=O,·,0%,·
O=C1NC(=O)c2cc(Nc3ccc(F)cc3)c(Nc3ccc(F)cc3)cc21,·,·,2%
O=C(OCn1ncc(Cl)c(Cl)c1=O)c1cccc(C(F)(F)F)c1,2,?,-20%[38.3 µM]
COC(=O)c1ccc(NC(=O)CN2CCN(c3ccccn3)CC2)cc1,·,4%,2%
CC(=O)NC1=NN(C(C)=O)C(c2ccc(F)cc2)S1 (centres undefined),·,-4%,0%
O=C(NC(=S)Nc1nc(-c2ccc(Cl)cc2)cs1)c1cccs1,·,-37%,-4%
COC(=O)CCCC1=CC2=C(c3ccccc3)C(=O)C(C)(OC(=O)C3CCCC3)C(=O)C2=CO1 (centres undefined),·,·,1%
CN1CCN(c2ncc3ncc(=O)n(Cc4cccs4)c3n2)CC1,·,·,43%
SMILES,IMPase inh,NPSR antag,IMPase Li inh
CC(C)(C)n1nnnc1C(c1cccs1)N1CCN(c2ccccc2)CC1 (centres undefined),10,-11%[46.1 µM],14%
CC(=O)N=c1sc2ccccc2n1C,0,-2%[46.1 µM],-3%[38.3 µM]
CC(C)(CN)CN,·,·,-7%
CCOC(=O)CSC1=C(C#N)C(c2ccc(OC)cc2)C2=C(CC(C)(C)CC2=O)N1 (centres undefined),?,-20%[46.1 µM],10µM*
CCOC(=O)c1c(-c2ccc(C)cc2)csc1NC(=O)C1CC=CCC1C(=O)O (centres undefined),-2,-21%[46.1 µM],-19%[38.3 µM]
Cc1ccc(NC2=C/C(=N/S(=O)(=O)c3cccs3)c3ccccc3C2=O)cc1,·,10µM*,22%
Cc1nnc(SCC(=O)N2CCN(c3ccccc3)CC2)n(N)c1=O,·,15%,-3%
O=C(NCc1cccnc1)/C(=C\c1ccc(-c2ccc(Cl)c(Cl)c2)o1)S(=O)(=O)c1ccccc1,14,13µM*,8%
Cc1ccccc1OCC(O)Cn1c(=N)n(Cc2ccccc2)c2ccccc21 (centres undefined),·,10µM*,·
C[C@H]1[C@H](C)CC[C@]2(C(=O)O)CC[C@]3(C)C(=CC[C@H]4[C@]3(C)C[C@@H](O)C3[C@](C)(CO)[C@H](O)[C@@H](O)C[C@]34C)[C@H]12 (some centres undefined),·,·,-1%
O=C(O)c1cc(-c2ccc(Cl)s2)nc2ccccc12,·,6.3µM*,11µM*
N#Cc1c(-c2ccc(C(F)(F)F)cc2)cc(-c2ccccc2)[nH]c1=S,·,3%,-3%
O[C@@H]1[C@@H]2c3cc4c(cc3CN3CCC(=C[C@@H]1O)[C@H]23)OCO4,-8[20.6 µM],·,6%
C[C@@H]1O[C@H](O[C@@H]2[C@@H](Oc3cc(O)c4c(c3)O[C@H](c3ccc(O)cc3)CC4=O)O[C@@H](CO)[C@@H](O)[C@H]2O)[C@@H](O)[C@H](O)[C@@H]1O,-2[20.6 µM],·,4%
O=C1c2cccc3c([N+](=O)[O-])ccc(c23)C(=O)N1c1nccs1,36,10µM*,48%[38.3 µM]
Cc1cc(=O)n2c(C(=O)Nc3ccc(C)c(C)c3)c(C(=O)Nc3ccccc3)sc2n1,·,-11%,-8%
Cc1ccccc1NC(=O)C(=Cc1ccc(C(=O)O)cc1)C(=O)Nc1ccccc1C,·,4µM*,1%
C=CCn1c(NC(=O)c2ccc(Br)o2)c(S(=O)(=O)c2ccccc2)c2nc3ccccc3nc21,-19,13%[46.1 µM],10µM*
Cc1ccc(-c2nc3ncccc3o2)cc1NC(=O)c1ccc(-c2ccc(Cl)cc2)o1,0,·,·
O=C1C(=C(c2ccccc2)c2ccccc2)Nc2ccccc21,3,13µM*,45%[38.3 µM]
CC1=NNC(=O)/C1=C\c1cn(-c2ccccc2)nc1-c1cccs1,·,10µM*,20%
NC(N)=NCCCCN=C(N)N,-3,-7%[46.1 µM],8%
Cc1ccc2nc(N3C(=O)C(O)=C(C(=O)c4ccco4)C3c3cccs3)sc2c1 (centres undefined),-17,7.9µM*,?
N=c1c2c(-c3ccccc3)c(-c3ccccc3)n(Cc3ccccc3)c2ncn1CCCn1ccnc1,5,?,25%[38.3 µM]
COc1ccc(C2C(C(=O)c3ccco3)=C(O)C(=O)N2CC2CCCO2)cc1 (centres undefined),·,-16%,11%
COc1ccccc1CNc1ccnc(-c2cccnc2)n1,·,·,8%
Oc1cccc(/C=N/c2c(-c3ccco3)nc3ccccn23)c1,28,10µM*,13µM*
Cc1ccc(NC(=O)Cn2c(-c3ccc(F)cc3)cnc2SCC(=O)Nc2c(C)cccc2C)cc1,·,-38%,1%
CSc1nc(-c2ccccc2)c(C#N)c(=O)[nH]1,·,-48%,·
O=C1C(SCCO)=C(SCCO)C(=O)c2ccccc21,36,13µM*,64%
